Among the data in PubChem BioAssay (NCATS) are Potency values, retold here.

The structures appear in SMILES notation. Records with an inconclusive call do not appear. Entries that show only a call come without a potency. Calls of active or inactive are those of the source. The call rests on the fitted dose curve; in most records, active means well fitted inhibition curve with a large enough effect; inconclusive means small, poorly fitted or top-dose-only effect; inactive means flat fitted curve, though single readings scatter.
Potency means the concentration at half of the fitted maximal effect.

Sequence of Voltage-gated inwardly rectifying potassium channel KCNH2 (Homo sapiens) (Q12809 whole entry, looked up): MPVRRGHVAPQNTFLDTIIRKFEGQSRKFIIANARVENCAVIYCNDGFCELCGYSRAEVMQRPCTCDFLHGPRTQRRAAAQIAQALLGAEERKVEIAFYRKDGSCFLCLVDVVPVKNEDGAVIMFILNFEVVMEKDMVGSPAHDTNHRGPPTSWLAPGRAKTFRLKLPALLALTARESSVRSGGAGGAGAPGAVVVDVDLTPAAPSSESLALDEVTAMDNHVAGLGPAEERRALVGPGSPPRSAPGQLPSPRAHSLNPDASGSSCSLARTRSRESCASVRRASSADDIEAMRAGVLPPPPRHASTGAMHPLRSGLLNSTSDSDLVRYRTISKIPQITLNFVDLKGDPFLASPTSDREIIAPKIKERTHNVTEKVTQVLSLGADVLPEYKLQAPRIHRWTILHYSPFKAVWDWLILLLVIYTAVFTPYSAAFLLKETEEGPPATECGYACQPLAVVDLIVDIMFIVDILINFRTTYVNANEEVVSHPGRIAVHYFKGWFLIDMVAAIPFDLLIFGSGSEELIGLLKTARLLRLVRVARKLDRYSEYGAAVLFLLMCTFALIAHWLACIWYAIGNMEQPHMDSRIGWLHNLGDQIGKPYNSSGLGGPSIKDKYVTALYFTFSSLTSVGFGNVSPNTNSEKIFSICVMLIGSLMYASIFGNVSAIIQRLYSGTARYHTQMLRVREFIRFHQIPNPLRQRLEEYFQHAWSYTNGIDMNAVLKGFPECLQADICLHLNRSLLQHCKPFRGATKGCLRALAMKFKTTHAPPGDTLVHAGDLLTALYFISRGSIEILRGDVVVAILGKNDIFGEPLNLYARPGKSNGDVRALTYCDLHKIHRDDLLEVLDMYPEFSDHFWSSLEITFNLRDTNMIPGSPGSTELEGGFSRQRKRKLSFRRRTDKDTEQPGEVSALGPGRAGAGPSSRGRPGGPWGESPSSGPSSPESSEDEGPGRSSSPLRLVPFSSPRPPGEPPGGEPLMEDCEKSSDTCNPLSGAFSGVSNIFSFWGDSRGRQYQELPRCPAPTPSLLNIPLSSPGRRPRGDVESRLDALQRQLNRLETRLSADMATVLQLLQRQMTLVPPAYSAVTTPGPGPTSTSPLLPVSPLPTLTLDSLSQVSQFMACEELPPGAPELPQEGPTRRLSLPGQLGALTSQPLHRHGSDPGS

The test concerns the target Voltage-gated inwardly rectifying potassium channel KCNH2 (Homo sapiens) (UniProt Q12809). Briefly: qHTS Assay for Small Molecule Inhibitors of the Human hERG Channel Activity (AID 588834).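 Further: lower thallium flux fluorescence means stronger hERG block; nearly all actives have a fitted effect of over 50% in size.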 As to conditions: U2OS BacMam hERG, FluxOR thallium flux fluorescence; series mostly up to 46.1 µM. The procedure, abridged:
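Step 1: BacMam hERG transduction of U2OS, 4 hrs RT. Step 2: overnight 37 °C, plate 2000 cells/well, 4 hr. Step 3: FluxOR load, compound 10 min, stimulate, read fluorescence.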
On the technique in general: Quantitative high-throughput screening tests each substance at several concentrations.
As for `O=C(NC1CCN(CCc2c[nH]c3ccccc23)CC1)c1ccccc1`, the Potency was 0.891 µM (active).
In the case of `C/C=C/C=N/NC(=O)c1ccncc1` it was “inactive”; in that of `CCCc1ncc(C[n+]2ccccc2C)c(N)n1`, “inactive”.
In the case of `CCC(CC)(CC(=O)Nc1cccc(/C=C/c2nc(C3CCC3)cs2)c1)C(=O)O` it was “inactive”.
As for `COc1cc(N)c(Cl)cc1C(=O)NC1CCN(Cc2ccccc2)CC1`, the Potency was 5.01 µM (active).
As to `C[C@@]12C(=O)OC(=O)[C@]1(C)C1CCC2O1`, the Potency result was “inactive”.
Turning to `C=CCN1CCc2nc(N)sc2CC1`, the Potency result is “inactive”.
The result for `CC[C@]12CCCN3CCc4c(n(c5ccccc45)C(=O)C1)[C@@H]32` reads 0.447 µM (active); that for `CC(C)n1c(/C=C/[C@@H](O)C[C@@H](O)CC(=O)O)c(-c2ccc(F)cc2)c2ccccc21`, “inactive”.
In the case of `O=[N+]([O-])c1cccc(S(=O)(=O)NCCNS(=O)(=O)c2cccc([N+](=O)[O-])c2)c1` it was “inactive”; in that of `C=C1c2cccc(O)c2C(O)=C2C(=O)[C@]3(O)C(O)=C(C(N)=O)C(=O)[C@@H](N(C)C)[C@@H]3[C@@H](O)[C@H]12`, “inactive”.
In the case of `COc1ccc(C(=O)c2ccccc2O)c(O)c1` it was “inactive”; in that of `Cc1cccc(C)c1NC(=O)CN1CCCC1`, “inactive”; in that of `CCN(CC)CCOC(=O)C1(c2ccccc2)CCCC1`, “inactive”.
For the molecule `N[C@H](C(=O)O)[C@@H](O)c1ccc(O)c(O)c1`, the Potency entry was “inactive”.
In the case of `CCN1CCCC(OC(=O)C(c2ccccc2)c2ccccc2)C1` (configuration not stated) it was 7.94 µM (active).
In the case of `CN(CCCN1c2ccccc2CCc2ccccc21)CC(=O)c1ccc(Cl)cc1` it was 5.01 µM (active); in that of `CN1CCN(c2cc3c(cc2F)c(=O)c(C(=O)O)cn3-c2ccc(F)cc2)CC1`, “inactive”.
In the case of `O=C1C(=O)c2ccccc2C(O)=C1C1CCC(c2ccc(Cl)cc2)CC1` (configuration not stated) it was “inactive”.
With `OC1C(O)C(O)C(O)C(O)C1O` (configuration not stated), the Potency entry was “inactive”.
As to `O=c1[nH]c(=O)n([C@H]2C[C@H](O)[C@@H](CO)O2)cc1F`, the Potency entry is “inactive”.
In the case of `CC(C)[N+](C)(C)CC(O)COc1cccc2ccccc12` (configuration not stated) it was “inactive”; in that of `CCCCc1cc2ccccc2c(OCCN(C)C)n1`, 7.94 µM (active); in that of `NC(N)=NCc1cccc(I)c1`, “inactive”.
As to `CC(=O)Nc1ccc(OCC(O)CNC(C)C)cc1` (configuration not stated), the Potency result was “inactive”.
In the case of `O=C1C(O)=C(O)C(=O)C(O)=C1O` it was “inactive”; in that of `CC[N+](C)(CC)CCOC(=O)C(O)(c1ccccc1)C1CCCCC1` (configuration not stated), “inactive”; in that of `O=C(O)CCNC(=O)c1ccccc1`, “inactive”.
`CCCCCCCCCCCCCC[N+](C)(C)Cc1ccccc1`: the Potency was 7.94 µM (active).
In the case of `CC(C)Cn1cnc2c1c(=O)n(C)c(=O)n2C`, the Potency entry is “inactive”.
In the case of `CCNC(=O)/C=C/c1cccc(Br)c1` it was “inactive”; in that of `Cc1ccc(-c2ncc(Cl)cc2-c2ccc(S(C)(=O)=O)cc2)cn1`, “inactive”.
The result for `NC1CCN(c2nc3c(cc2F)c(=O)c(C(=O)O)cn3-c2ccc(F)cc2F)C1` (configuration not stated) reads “inactive”.
In the case of `CCN(CC)CCOc1ccccc1C(=O)CCc1ccccc1` it was 1.12 µM (active).
As for `O=C(Nc1ncc([N+](=O)[O-])s1)c1cccs1`, the Potency result is “inactive”.
The result for `CC(=O)Oc1ccc(C)cc1` reads “inactive”.
On to `CCOC(=O)[C@H](CCc1ccccc1)N[C@@H](C)C(=O)N1[C@H](C(=O)O)C[C@H]2CCCC[C@@H]21`, for which the Potency result was “inactive”.
